A selection: hits, their analogues and other compounds. The true share with any hit is near 11%.
BAZ2B inh – inhibitors of human BAZ2B bromodomain; AlphaScreen BAZ2B-H3K14Ac peptide displacement; Potency, µM (top dose mostly 114 µM), actives largely listed as inhibitors; 360,000 compounds, 4.4% hits; AID 504333; note: nearly all actives have a fitted effect of over 60% in size
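Complex of BAZ2B and biotin-H3K14Ac (50 nM apiece) forms over 30 min at RT, then faces library compounds up to 110 uM for another 30 min; AlphaScreen beads added, 20 min dark incubation, luminescence read.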
L3MBTL1 inh – inhibitors of human L3MBTL1. Q9Y468. AlphaScreen L3MBTL1–H3K9me1 peptide binding. Potency, µM (highest dose often 57.1 µM), most hits filed as inhibitors. 230,000 compounds, 0.66% hits. AID 485360; note: nearly all actives have a fitted effect of over 60% in size
Target sequence (Q9Y468 whole entry, looked up): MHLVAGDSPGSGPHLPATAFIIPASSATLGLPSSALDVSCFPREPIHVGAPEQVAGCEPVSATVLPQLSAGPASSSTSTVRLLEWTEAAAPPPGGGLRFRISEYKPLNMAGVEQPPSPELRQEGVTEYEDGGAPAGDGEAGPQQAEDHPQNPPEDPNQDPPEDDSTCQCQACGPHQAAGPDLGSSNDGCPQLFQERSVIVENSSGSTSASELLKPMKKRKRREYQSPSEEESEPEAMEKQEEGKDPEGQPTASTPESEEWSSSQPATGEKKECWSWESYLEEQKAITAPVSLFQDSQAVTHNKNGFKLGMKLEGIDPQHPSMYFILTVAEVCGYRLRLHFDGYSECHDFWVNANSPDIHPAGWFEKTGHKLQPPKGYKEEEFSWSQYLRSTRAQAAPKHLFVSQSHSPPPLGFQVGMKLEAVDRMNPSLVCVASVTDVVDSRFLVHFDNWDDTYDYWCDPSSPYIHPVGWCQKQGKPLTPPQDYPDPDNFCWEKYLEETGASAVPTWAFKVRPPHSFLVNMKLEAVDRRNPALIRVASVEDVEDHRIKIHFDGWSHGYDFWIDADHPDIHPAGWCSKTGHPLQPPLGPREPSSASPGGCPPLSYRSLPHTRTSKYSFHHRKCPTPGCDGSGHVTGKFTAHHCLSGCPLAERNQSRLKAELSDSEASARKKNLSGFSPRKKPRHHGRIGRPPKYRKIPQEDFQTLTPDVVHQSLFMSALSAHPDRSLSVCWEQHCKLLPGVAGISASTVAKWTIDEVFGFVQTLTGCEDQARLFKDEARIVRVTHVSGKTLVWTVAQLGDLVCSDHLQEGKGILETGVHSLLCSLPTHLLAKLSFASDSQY
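First, the protein-peptide complex forms for 30 min at room temperature (L3MBTL1 50 nM, biotinylated H3K9me1 peptide 75 nM). Next, compounds are pin-transferred and incubated 30 min. Finally, AlphaScreen beads are added and read after 30 min.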
JMJD2A Tudor inh – JMJD2A Tudor domain (human) inhibition; O75164; AID 504339; AlphaScreen JMJD2A-Tudor / H3K4me3 peptide binding; 390,000 compounds, 4.4% hits; Potency, µM (highest dose often 114 µM), hits mostly inhibitors; note: nearly all actives have a fitted effect of over 50% in size
G9a inh – inhibitors of human histone lysine methyltransferase G9a. Potency, µM (highest dose often 102 µM), hits mostly inhibitors. 350,000 compounds, 8.8% hits. G9a H3K9 monomethylation, AlphaScreen, 2 h. AID 504332. Q96KQ7; note: nearly all actives have a fitted effect of over 75% in size
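Signal arises when biotinylated H3K9 peptide, once monomethylated, bridges streptavidin donor and antibody-captured acceptor beads. Enzyme at 20 nM was preincubated 15 min with test compounds; peptide 500 nM and SAM 20 uM then reacted for 2 h.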
HP1b binding inh – blocks HP1-beta chromodomain binding to methylated histone tails. P83916. AlphaScreen HP1-beta / biotin-H3K9me3 peptide binding. Potency, µM (titrated, usually from 114 µM), most hits filed as inhibitors. 390,000 compounds, 0.56% hits. AID 540317; note: nearly all actives have a fitted effect of over 70% in size
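Compound inhibition of the preformed complex between 50 nM HP1-beta and 50 nM biotinylated H3K9me3 peptide was read by AlphaScreen. Buffer was PBS pH 7.4 with 0.01% Tween-20. Incubations ran 30 min at room temperature, with 10 ug/mL donor/acceptor beads.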
Numbers stand for hits; n = inactive; u = inconclusive; x = not tested or not shown; [ ] = dose if it differs, or a comment. Calls come from the whole dose curve; as a rule, active = well fitted inhibition curve with a large enough effect; inconclusive = small, poorly fitted or top-dose-only effect; inactive = no such curve, though single readings can be large or run the other way.

SMILES | BAZ2B inh | L3MBTL1 inh | JMJD2A Tudor inh | G9a inh | HP1b binding inh
COc1cc2sc(-c3ccccc3OC)c(-c3ccc(OCCN4CCCCC4)cc3)c2cc1OC | x | n | 28µM | x | u
COc1nccnc1NS(=O)(=O)c1ccc(N=Cc2c(C)[nH]n(-c3ccccc3)c2=O)cc1 | u | n | n | 56µM | n
Cc1c(/C=N/NC(=O)CNc2ccccc2)c2ccccn2c1C(=O)c1ccncc1 | u | n | n | 45µM | n
Clc1ccc(C2Nc3cccc4cccc(c34)N2)c(Cl)c1 | x | x | 35µM | x | u
Cc1cnc(NC(=O)NCC2CCCC(CNC(=O)Nc3ncc(C)s3)C2)s1 (stereo not given) | 32µM | x | u | u | n
C/C(=N\NC(=O)c1cccc2ccccc12)c1ccccn1 | 15.8µM | x | 56.2µM | x | n
COc1ccc(C2=NN(CC(=O)NCCc3ccccc3)C(=O)CC2)cc1 | n | x | n | u | n
CCOC(=O)c1c(C)oc2nc(C)nc(NCc3ccc(F)cc3)c12 | n | x | n | n | n
O=C(CN1CCN(C2CCCCC2)C(=O)C1=O)Nc1ccc(Cl)cc1 | n | x | n | n | n
COc1ccc(/C=C2\CCc3ccccc3C2=O)cc1OC | n | n | n | u | n
CCOc1ccc2nc(NC(=O)C34CC5CC(CC(NC(C)=O)(C5)C3)C4)sc2c1 | n | x | n | 16µM | n
COc1c(C)cc(S(=O)(=O)NCCc2c(C)[nH]c3ccccc23)c(C)c1C | 40µM | x | u | u | n
CCCn1c(SCC(=O)c2cc(C)n(-c3cc(C)on3)c2C)n[nH]c1=O | n | n | n | u | n
O=C(Cc1n[nH]c(=O)c2ccccc12)Nc1cc(C(F)(F)F)ccc1-n1cncn1 | n | n | n | 35µM | n
CCOC(=O)c1c(NC(C)=O)c2c3c(sc2n1Cc1ccc(Cl)cc1)CCCC3 | n | x | n | n | n
Cc1c(O)c(CN2CCCC2)cc2c1oc(=O)c1ccccc12 | n | n | u | 22.4µM | n
Cc1cccc(NC(=O)c2ccc3c(O)c(S(=O)(=O)c4ccccc4)c(=O)[nH]c3c2)c1C | n | x | u | u | n
O=[N+]([O-])c1ccc(Cl)c(S(=O)(=O)/N=C(/c2ccccc2)N2CCOCC2)c1 | n | x | n | n | n
COc1ccc(-c2[nH]c(-c3ccc(C)cc3)nc2SCC(=O)NC2CCCC2)cc1 | u | n | u | 50.1µM | n
Cc1ccc(NC(=S)Nn2cnnc2)c(C)c1 | u | x | x | 10µM | x
COc1ccc(NS(=O)(=O)c2ccc(NC(=S)NC(=O)c3ccc(Br)cc3)cc2)nn1 | u | n | u | 18µM | n
COc1ccc(Nc2nnc(SCC(=O)NC3CC3)s2)cc1 | n | n | n | n[12.7 µM] | n
O=C(c1ccco1)N1CCN(C2CCCC2)CC1 | n | n | 3.2µM | u | u
Cc1nc(-n2[nH]c3c(c2=O)CCCC3)[nH]c(=O)c1Cc1ccccc1 | u | u | u | n | n
COc1cccc(-c2nnc(NC(=O)c3ccc4ncsc4c3)o2)c1 | 79µM | n | n | u | n
SMILES | BAZ2B inh | L3MBTL1 inh | JMJD2A Tudor inh | G9a inh | HP1b binding inh
CC(C)C(=O)OCc1cc(=O)n2nc(C3CC3)sc2n1 | n | x | n | n | n
Cc1ccc(N(CC(=O)N2CCN(c3cccc(C)c3C)CC2)S(=O)(=O)c2c(C)nn(C)c2C)cc1 | x | x | u | u | n
COc1cc(CN2CCCN(C)CC2)cc([N+](=O)[O-])c1O | u | n | 0.89µM | x | u
Cc1nnc(Nc2ccc(Cl)cc2)s1 | n | x | n | u | n
CN(C)c1ccc(CNC(=O)CCCN2C(=O)CCn3nc(-c4cccn4C)cc32)cc1 | 40µM | x | u | u | n
CCn1ccc2c(OCC(=O)Nc3ccc(OC)cc3OC)cccc2c1=O | n | x | n | n | n
COc1ccc(S(=O)(=O)N(Cc2ccccc2)c2ccccc2C(=O)Nc2ccccc2C(=O)NCc2ccco2)cc1 | n | n | n | n | n
Fc1ccccc1OCCCN1CCOCC1 | u | x | 4.5µM | u | u
Cc1ccc(S(=O)(=O)N2CCOCC2)cc1C(=O)NCC1CCCO1 (stereo not given) | n | x | n | x | n
CCCCN(C(=O)c1cc(-c2ccco2)nc2ccccc12)c1c(N)n(CCCC)c(=O)[nH]c1=O | u | u | u | u | n
C#CCCc1cscc1/C=[N+](\[O-])c1ccc(C(=O)OCC)cc1 | n | n | 50µM | n[0.501 µM] | u
CN1CCc2nc3sc(C(=O)Nc4cccc(C#N)c4)c(N)c3cc2C1 | u | x | u | 15.8µM | n
Cc1cccc(OCC(O)CN2CCN(c3ccccn3)CC2)c1C (stereo not given) | n | x | 79µM | 45µM | n
CC(C(=O)O)N1C(=O)/C(=C/c2cccn2C)SC1=S (stereo not given) | n | n | n | u | u
COc1ccc(-c2cn3nc(N4CCCC(C(=O)Nc5ccccc5OC)C4)sc3n2)cc1 (stereo not given) | n | x | n | u | n
Cc1nn(CCCC(=O)Nc2sc3c(c2C#N)CCC3)c(C)c1[N+](=O)[O-] | u | n | u | 31.6µM | u
COc1cc(C(=O)Nc2nc(N)n(-c3ccccc3)n2)cc(OC)c1OC | 50.1µM | x | n[11.4 µM] | n[12.7 µM] | n
CC(C)CC(NS(=O)(=O)OCC(Cl)(Cl)Cl)c1ccccc1 (stereo not given) | n | n | 40µM | n | n
Cn1c(=O)c(=O)n(C)c2cc(N3CCCC3)c(NC(=O)c3ccc(C(C)(C)C)cc3)cc21 | u | x | n | 11µM | n
COc1ccc(NC(=O)CCCn2cnc3ccccc3c2=O)cc1 | n | x | n | 28.2µM | n
CCN(CC)S(=O)(=O)c1ccc(C(=O)OCC(=O)NCc2ccco2)cc1 | 50µM | n | u | u | n
CC(=C/c1ccco1)/C=N/N1CCN(c2ccccc2)CC1 | u | n | n | n | n
COc1cc(C(=O)NCc2nnc(SCC(=O)c3ccccc3)o2)cc(OC)c1OC | n | x | n | 40µM | n
COc1cc(OC)cc(C(=O)OCC(=O)Nc2ccc(N3CCCCC3)cc2)c1 | n | x | n | 10µM | n
NC(=O)c1ccc(OCc2ccccc2)nc1 | x | x | n | x | n
Cc1ccc(NC(=O)CN2C(=O)NC3(CCCCCCC3)C2=O)cc1C | n | n | n | 1.3µM | n
O=C(CCC(=O)N(CC(=O)NC1CCCC1)Cc1cccs1)Nc1nccs1 | n | n | n | n | n
O=C(O)CCN1C(=O)/C(=C\c2cccc(OCC(=O)Nc3ccc(Cl)cc3)c2)SC1=S | 44.7µM | n | n[11.4 µM] | u | 44.7µM
COc1ccc(OC)c(Nc2nc(NCc3ccco3)c3ccccc3n2)c1 | 39.8µM | n | 50.1µM | u | u

Screening results from PubChem BioAssay.
